In PubChem BioAssay (NCI):
Compounds without any hit were thinned out: in the full panel of roughly 83,000, 20% have a hit.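 Assay: single dose, 48 h. Readout: percent growth (0 = no net growth; negative = cell death). Active: <10.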 Active and inactive are the calls of the source.

Each compound was assayed on OVCAR-3 ovarian (assay: NCI-60 one-dose screen, 48 h (100 = growth as untreated, 0 = no growth, -100 = all killed)). Settings: 10 µM unless noted.

SMILES | growth
Cc1cc(O)cc(-c2c(-c3ccnc(-c4cccnc4)c3)cnn2C)c1 | 79.4% (inactive)
CS(=O)(=O)N1CCN(Cc2cc3nc(-c4cccc5[nH]ncc45)nc(N4CCOCC4)c3s2)CC1 | 14.5% (inactive)
CN[C@@H]1C[C@H]2O[C@@](C)([C@@H]1OC)n1c3ccccc3c3c4c(c5c6ccccc6n2c5c31)C(=O)N[C@H]4O | -31.6% (active)
O=c1[nH]ccc2c(S(=O)(=O)N3CCCNCC3)cccc12 | 60.7% (inactive)
CCN(CCCOc1ccc2c(Nc3cc(CC(=O)Nc4cccc(F)c4)[nH]n3)ncnc2c1)CCOP(=O)(O)O | 78.2% (inactive)
Cn1cc(-c2cnn3c(N)c(Br)c([C@@H]4CCCNC4)nc23)cn1 | 59.8% (inactive)
C[C@@H](Nc1cc(F)cc(F)c1)c1cc(C(=O)N(C)C)cc2c(=O)cc(N3CCOCC3)oc12 | 40% (inactive)
COc1ccc2c(CCCc3ccc(Cl)cc3Cl)c3[n+](cc2c1OC)CCc1cc2c(cc1-3)OCO2 | -48.4% (active)
Cn1c(=O)c(F)c(Nc2ccc(I)cc2F)c2c(=O)n(C[C@@H](O)CO)cnc21 | 86.9% (inactive)
CC(C)(C)c1cnc(CSc2cnc(NC(=O)C3CCNCC3)s2)o1 | 20.2% (inactive)
NC1(C(=O)N[C@@H](CCO)c2ccc(Cl)cc2)CCN(c2ncnc3[nH]ccc23)CC1 | 61.3% (inactive)
COC(=O)c1ccc2c(C(=Nc3ccc(N(C)C(=O)CN4CCN(C)CC4)cc3)c3ccccc3)c(O)[nH]c2c1 | 91.3% (inactive)
CS(=O)(=O)CCNCc1ccc(-c2ccc3ncnc(Nc4ccc(OCc5cccc(F)c5)c(Cl)c4)c3c2)o1 | -63.1% (active)
